From PubChem
Hits are enriched below; roughly 21% of the tested compounds scored in any of these assays.
Pf growth 48h = Primary qHTS for delayed death inhibitors of the malarial parasite plastid, 48 hour incubation; P. falciparum luciferase growth in erythrocytes, 48 h; Potency, µM (titrated, usually from 28.7 µM), hits mostly inhibitors; 310,000 compounds, 5.9% hits; AID 504832, 2011
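First compound was added to culture medium, then infected red cells at 0.1% parasitemia and 2% hematocrit (final). After incubation at 37 C under 5% CO2, luciferase detection reagent was dispensed and light output recorded.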
Shiga toxin inh = A qHTS for Small Molecule Inhibitors of Shiga Toxin; Vero cells, Shiga toxin protein synthesis inhibition reporter; AID 2315, 2010; 290,000 compounds, 9.2% hits; inhibition, % at 38.7 µM; in the data active = inhibition mostly above about 28%, no sharp cut-off; inactive = mostly below about 43%
Pf growth 96h = Primary qHTS for delayed death inhibitors of the malarial parasite plastid, 96 hour incubation. P. falciparum luciferase reporter growth, 96 h. Potency, µM (highest dose often 28.7 µM), usual class: inhibitors. 320,000 compounds, 6.9% hits
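Two-generation exposure (96 h) targets delayed-death phenotype. Reporter parasites carrying integrated firefly luciferase, in red cells at 2% hematocrit and 0.05% parasitemia final, kept at 37 C, 5% CO2; luminescence loss indicates inhibition.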
Giardia FBPA inh = qHTS Assay for Inhibitors of Fructose-1,6-bisphosphate Aldolase from Giardia Lamblia; purified Giardia FBPA; AID 2451, 2010; 290,000 compounds, 0.71% hits; A8B2U2; Potency, µM (highest dose often 59.6 µM), actives largely listed as inhibitors; note: nearly all actives have a fitted effect of over 55% in size
Target sequence (A8B2U2 whole entry, looked up): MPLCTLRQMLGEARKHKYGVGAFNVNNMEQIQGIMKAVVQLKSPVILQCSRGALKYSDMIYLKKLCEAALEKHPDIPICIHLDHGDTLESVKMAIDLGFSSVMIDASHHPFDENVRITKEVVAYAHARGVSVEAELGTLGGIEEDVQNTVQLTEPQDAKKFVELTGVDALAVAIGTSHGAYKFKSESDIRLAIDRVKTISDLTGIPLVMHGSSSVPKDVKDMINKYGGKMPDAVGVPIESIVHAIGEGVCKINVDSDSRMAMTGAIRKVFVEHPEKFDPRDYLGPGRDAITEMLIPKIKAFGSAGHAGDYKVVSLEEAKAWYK
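Giardia FBPA (40 nM reagent) was preincubated 10 min at RT with compound (up to 57.5 uM final), then substrate plus GAPDH/TPI/NAD/arsenate coupling system with diaphorase/resazurin was added; resorufin fluorescence (525/598 nm) was read after 20 min.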
NS1 function inh = qHTS Assay for Inhibitors of Influenza NS1 Protein Function. Potency, µM (titrated, usually from 46.1 µM). 270,000 compounds, 0.4% hits. AID 2326, 2010; calls by dose curve; note: actives are rising curves; nearly all actives have a fitted effect of over 50% in size
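In this qHTS, NS1 from influenza A is expressed in budding yeast, where it slows growth. Cells are switched from glucose to 2% galactose medium (pH 6.0, -URA), treated with compound, and growth recovery is read at OD600.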
Cycloheximide cs = Cycloheximide Counterscreen for Small Molecule Inhibitors of Shiga Toxin; cell reporter, cycloheximide protein synthesis inhibition counterscreen; 300,000 compounds, 12% hits; max response, %; AID 2314, 2010; in the data active = max response mostly above about 13%, no sharp cut-off; inactive = mostly below about 14%; note: read at 38.3 µM for the half of the compounds with a filed dose
Each line names hits and unclear results; the compound was inactive in the other large screens. Unless noted, calls come from the whole dose curve; as a rule, active = well fitted curve in the direction sought with a large enough effect; inconclusive = small, poorly fitted or top-dose-only effect, or another doubt; inactive = no such curve, though single readings can be large; an effect the other way counts as inactive or inconclusive.

O=C(Nc1cccc2ccccc12)NC1CCCCC1	Pf growth 96h 0.83µM
Cc1ccccc1Nc1nnc(SCc2cc([N+](=O)[O-])cc3c2OCOC3)s1	Pf growth 96h 4.7µM (no result: Pf growth 48h)
O=C(NCC1CCCO1)c1cc2ccccc2[nH]1 (configuration not stated)	Shiga toxin inh 120.9, Pf growth 96h inconclusive, Cycloheximide cs 15.1
CCc1nc(SCc2ccc(OC)cc2)n[nH]1	Shiga toxin inh 32.0, Cycloheximide cs 30.0
O=c1c2c3c(sc2ncn1/N=C/c1ccccc1)CCCC3	Shiga toxin inh 64, Cycloheximide cs 19
COc1ccc([N+](=O)[O-])cc1-n1cccc1	none
CC(=O)Nc1ccc(Oc2cc(N)cc([N+](=O)[O-])c2)cc1	none (no result: NS1 function inh)
Cc1ccccc1OCC(=O)Nc1ccc(N2CCN(C)CC2)c(Cl)c1	Shiga toxin inh 85.0, Cycloheximide cs 29.4
Nc1ncc(-n2cncn2)c(-c2ccc(Cl)cc2)n1	none
CCc1ccc(NC(=O)c2nc(S(=O)(=O)Cc3ccccc3)ncc2Cl)cc1	Pf growth 96h inconclusive
CC(=O)Nc1ccc(C2(c3ccc(NC(C)=O)cc3)NC(=O)c3ccccc32)cc1	Pf growth 48h 1.3µM
C/C(Cl)=C/CSc1nnc2n(N)c(=O)c3ccccc3n12	none (no result: Giardia FBPA inh)
N/C(=N\OC(=O)Cc1ccccc1)c1ccc(Br)cc1	Shiga toxin inh 104, Cycloheximide cs 53
CCCCC(=O)Nc1ccc(NC(=O)c2ccco2)cn1	Cycloheximide cs 20.0
Cc1nc2c(cc1NC(=O)c1ccccc1)nc(C)n2Cc1ccccc1	Pf growth 96h 12µM
CCCCOc1ccc(C2(C)NC(=O)NC2=O)cc1 (configuration not stated)	none
CCOCc1c(C(=O)Nc2cc(OCC)c(N3CCOCC3)cc2OCC)oc2ccccc12	Pf growth 96h inconclusive (no result: NS1 function inh)
CC(Oc1ccc(Cl)cc1)C(=O)Nc1nccs1 (configuration not stated)	Pf growth 48h 4.1µM, Shiga toxin inh 56, Cycloheximide cs 17 (no result: Pf growth 96h)
Cc1ccc(NC(=O)c2ccc(-n3cccn3)c([N+](=O)[O-])c2)cc1	Pf growth 96h inconclusive, Giardia FBPA inh inconclusive, Cycloheximide cs 20.6
CCCc1nnc(NC(=O)c2nc(S(=O)(=O)Cc3ccc(C)cc3)ncc2Cl)s1	Shiga toxin inh 44.4, Pf growth 96h inconclusive, Cycloheximide cs 30.5 (no result: Giardia FBPA inh)
CCN1CCN(Cc2ccc(NC(=O)c3ccc(C)c(NC(=O)c4nccnc4N)c3)cc2C(F)(F)F)CC1	Pf growth 48h 5.2µM, Pf growth 96h 2.6µM
CC(C)NC(=O)c1cc2n(n1)C(C(F)(F)F)CC(c1ccco1)N2 (configuration not stated)	Pf growth 48h inconclusive (no result: NS1 function inh)
O=C(c1ccc2c(c1)OCO2)N1CCC2(CC1)Oc1ccc(F)cc1C(=O)C21CC(c2cccnc2)=NO1 (configuration not stated)	Pf growth 48h inconclusive, Pf growth 96h inconclusive
CCOc1ccc(N2C(=O)c3ccccc3C2=O)cc1	none (no result: Pf growth 96h)
CCOc1ccc(Oc2cc(N)cc([N+](=O)[O-])c2)cc1	Shiga toxin inh 53, Pf growth 96h inconclusive (no result: NS1 function inh)
CCc1nnc(NC(=O)NC(C)(C)C)s1	Cycloheximide cs 24.1 (no result: Pf growth 48h)
OC(COCc1ccccc1)CN1CCCCC1 (configuration not stated)	none
Oc1ccccc1C1=NCCNC(C(F)(F)F)=C1	none
N#Cc1ccc(NC(=O)CSc2nc3[nH]c(=O)cc(O)c3s2)cc1	Pf growth 48h inconclusive, Pf growth 96h 1.5µM (no result: Shiga toxin inh, Giardia FBPA inh, NS1 function inh, Cycloheximide cs)
COC(=O)[C@@H]1CCCN1C(=O)CCc1nnc(C2CCCCC2)o1	Shiga toxin inh 16, Pf growth 96h 17µM, Cycloheximide cs 14
O=Cc1ccccc1OCCOc1ccccc1C=O	Shiga toxin inh 52, Cycloheximide cs 34
